{"source": "PubChem BioAssay (Tox21)", "note": "Results filed as inconclusive are left out. A number with no mark means an inactive call. Activity calls are given as the source filed them. The call rests on the fitted dose curve; in most records, active means well fitted inhibition curve with a large enough effect in the repeat runs; inconclusive means weak or mixed curves, or effect the other way; inactive means no such curve, though single readings can be large or run the other way. On the % scale 0 is the no-effect control and ±100 the full control effect; potency means the concentration at half of the fitted maximal effect.", "data": [{"molecular_target": "Androgen receptor (Homo sapiens) (UniProt P10275)", "sequence (P10275 whole entry, looked up)": "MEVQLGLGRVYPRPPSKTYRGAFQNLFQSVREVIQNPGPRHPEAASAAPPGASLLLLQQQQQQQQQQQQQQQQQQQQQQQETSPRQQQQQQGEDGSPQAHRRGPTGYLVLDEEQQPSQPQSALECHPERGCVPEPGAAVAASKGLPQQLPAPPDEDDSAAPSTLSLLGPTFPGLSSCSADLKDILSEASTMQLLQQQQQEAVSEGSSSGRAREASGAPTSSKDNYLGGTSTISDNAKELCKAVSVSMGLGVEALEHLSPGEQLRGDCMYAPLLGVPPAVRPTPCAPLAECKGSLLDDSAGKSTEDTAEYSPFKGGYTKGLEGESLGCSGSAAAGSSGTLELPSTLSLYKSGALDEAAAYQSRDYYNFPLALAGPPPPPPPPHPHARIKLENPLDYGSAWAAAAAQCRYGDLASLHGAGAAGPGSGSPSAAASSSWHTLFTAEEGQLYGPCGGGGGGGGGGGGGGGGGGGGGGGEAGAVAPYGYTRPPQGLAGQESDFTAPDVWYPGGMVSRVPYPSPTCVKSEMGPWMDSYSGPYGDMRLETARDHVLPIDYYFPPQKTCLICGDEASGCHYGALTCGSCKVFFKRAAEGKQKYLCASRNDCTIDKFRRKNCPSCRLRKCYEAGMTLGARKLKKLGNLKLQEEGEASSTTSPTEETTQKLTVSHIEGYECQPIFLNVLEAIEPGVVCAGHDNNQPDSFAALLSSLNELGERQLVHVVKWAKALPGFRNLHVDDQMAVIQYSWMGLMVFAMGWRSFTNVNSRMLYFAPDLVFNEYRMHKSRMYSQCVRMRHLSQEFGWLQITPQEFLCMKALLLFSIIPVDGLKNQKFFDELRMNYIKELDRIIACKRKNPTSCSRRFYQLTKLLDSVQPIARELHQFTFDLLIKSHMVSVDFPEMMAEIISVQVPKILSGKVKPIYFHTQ", "assay": "qHTS assay to identify small molecule antagonists of the androgen receptor (AR) signaling pathway using the MDA cell line (AID 743042; further: nearly all actives have a fitted effect of over 55% in size)", "conditions": "MDA-kb2 AR-luc, MMTV luciferase, R1881 antagonist, 16 h; series mostly up to 70.3 µM; activity change, negative = inhibition: at the top concentration", "in_short": "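Antagonist mode: compounds plus R1881 agonist added to MDA-kb2 AR-luc cells, incubated 16 h at 37C. Luciferase reporter luminescence quantified, with multiplexed CellTiter-Fluor readout for cell viability.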", "values": [{"smiles": "CN(C)c1ccc(C2(c3ccc(N(C)C)cc3)OC(=O)c3cc(N(C)C)ccc32)cc1", "activity change, negative = inhibition": "-15%"}, {"smiles": "C=C(C)C(=O)OCC[N+](C)(C)C", "activity change, negative = inhibition": "20.6%"}, {"smiles": "Oc1ccc2c(c1)-c1ccccc1C2", "activity change, negative = inhibition": "-16.9%"}, {"smiles": "CC(C)C(C)(C)C(C)(C)C(C)(C)S", "activity change, negative = inhibition": "9.08%"}, {"smiles": "CC(C)=CCOc1ccc(/C=C/C(=O)c2ccc(OCC=C(C)C)cc2OCC(=O)O)cc1", "activity change, negative = inhibition": "12.1%"}, {"smiles": "O=C1CCCc2c1cc1ccc3cccc4ccc2c1c34", "activity change, negative = inhibition": "19.1% [at 95 µM]"}, {"smiles": "CC(C)(C)CC(C)(C)c1ccc(O)c(Cc2ccc(Cl)cc2Cl)c1", "activity change, negative = inhibition": "27.8%"}, {"smiles": "O=C(c1ccc(F)cc1)C1CCN(CCn2c(=O)[nH]c3ccccc3c2=O)CC1", "activity change, negative = inhibition": "-11.2%"}, {"smiles": "O=C(Oc1ccccc1)c1ccccc1C(=O)Oc1ccccc1", "Potency": "54.5 µM (active)"}]}]}
